Test results taken from PubChem BioAssay AID602304 (NMMLSC, 2012).
Results with a measured potency or affinity are listed apart. Active and inactive are the calls of the source. The rule behind the calls is not given here.

Assay: vacuolar alkalinization by V-ATPase blockade – S. cerevisiae, BCECF dye, powder set 1, dose response (AID 602304)
Conditions: BCECF fluorescence; series mostly up to 100 µM

Row | SMILES | outcome
1 | O=C(c1cccs1)N1CCN(c2nc3ccc(F)cc3s2)CC1 | inactive
2 | O=C(c1ccco1)N1CCN(c2nc3ccc(F)cc3s2)CC1 | inactive
3 | O=C(C1CCCCC1)N1CCN(c2nc3ccc(F)cc3s2)CC1 | inactive
4 | Cc1cc(C(=O)N2CCN(c3nc4ccc(F)cc4s3)CC2)n(C)n1 | inactive
5 | O=C(Nc1ccccc1N1CCOCC1)c1ccc([N+](=O)[O-])o1 | inactive
6 | O=C(C1CC1)N1CCN(c2nc3ccc(F)cc3s2)CC1 | inactive
7 | O=C(c1nc2ccccc2s1)N1CCN(c2nc3ccc(F)cc3s2)CC1 | inactive
8 | O=C(c1ccc([N+](=O)[O-])o1)N1CCN(c2nccs2)CC1 | inactive
9 | CS(=O)(=O)c1ccc2nc(N3CCN(C(=O)c4ccc([N+](=O)[O-])o4)CC3)sc2c1 | inactive
10 | O=C(c1ccc(Cl)s1)N1CCN(c2nc3ccc(F)cc3s2)CC1 | inactive
11 | Cc1cc(C(=O)N2CCN(c3nc4ccc(F)cc4s3)CC2)no1 | inactive
12 | O=C(c1ccno1)N1CCN(c2nc3ccc(F)cc3s2)CC1 | inactive
13 | CS(=O)(=O)c1cccc2sc(N3CCN(C(=O)c4ccc([N+](=O)[O-])o4)CC3)nc12 | inactive
14 | O=C(c1cnccn1)N1CCN(c2nc3ccc(F)cc3s2)CC1 | inactive
15 | O=C(c1ccc(Br)s1)N1CCN(c2nc3ccc(F)cc3s2)CC1 | inactive
16 | CC(C)(C)C(=O)N1CCN(c2nc3ccc(F)cc3s2)CC1 | inactive
17 | Cc1cc(C(=O)N2CCN(c3nc4ccc(F)cc4s3)CC2)nn1C | inactive
18 | Cc1cc(C(=O)N2CCN(c3nc4ccc(F)cc4s3)CC2)on1 | inactive
19 | O=C(c1ccc([N+](=O)[O-])o1)N1CCN(c2ccccn2)CC1 | inactive
